Experimental data reported in PubChem BioAssay (Tox21).
Records with an inconclusive call do not appear. Unmarked numbers belong to inactive results. Active and inactive are the calls of the source. Calls follow the shape of the dose curve; as a rule, active = well fitted cell-killing curve with a large enough effect in the repeat runs; inconclusive = weak or mixed curves, or effect the other way; inactive = flat fitted curve, though single readings scatter.

Test: cAMP Responsive Elements (CRE) small molecule antagonists, cell-based qHTS assay: qHTS cell viability counter screen (AID 2060913); also: nearly all actives have a fitted effect of over 40% in size
Conditions: CRE-bla HEK293T viability, CellTiter-Glo luminescence, 5 h; series mostly up to 92.4 µM; viability change, negative = cytotoxic: at the top concentration
Summary of the method: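 Cytotoxicity counter screen multiplexed with the CRE-bla antagonist read: HEK293T cells in DMEM with dialyzed FBS and 25 mM HEPES were treated 3 hrs under 0.25 uM final NKH477, then viability measured by CellTiter-Glo luminescence.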
% is scaled to controls: 0 for no effect and ±100 for the full control effect.

SMILES | viability change, negative = cytotoxic | Potency
COc1cc2c(Nc3ccc(Br)cc3F)ncnc2cc1OCC1CCN(C)CC1 | -0.808% [at 42.5 µM] | 
OCCC(O)CO (centres undefined) | 20.2% | 
Cc1cc(O)c(Cl)c(C)c1Cl | -5.89% | 
CCCCNC(=O)NS(=O)(=O)c1ccc(C)cc1 |  | inactive
CCOC=C(C(=O)OCC)C(=O)OCC | 6.22% | 
C=C(C)C(=O)OCCOc1ccccc1 | 2.98% | 
CC(C)(Sc1cc(C(C)(C)C)c(O)c(C(C)(C)C)c1)Sc1cc(C(C)(C)C)c(O)c(C(C)(C)C)c1 | -1.65% [at 42.5 µM] | 
CCCCCCCCCCCCCCC | 2.9% | 
O=C(CS)Nc1ccccc1 | -2.33% [at 42.5 µM] | 
CCCCCC(=O)OCC | -5.87% | 
COc1ccc(OC)cc1 |  | inactive
c1ccc(CC2=NCCN2)cc1 | 4.72% [at 42.5 µM] | 
Oc1ccc2c(c1)OCO2 | -7.06% | 
CCC1(C)CC(=O)NC1=O (centres undefined) | 1.56% [at 42.5 µM] | 
NC(CCC(=O)O)C(=O)O (centres undefined) | -5.94% | 
O=C1OC(=O)c2cc(-c3ccc4c(c3)C(=O)OC4=O)ccc21 | -3.26% | 
Cc1ccccc1S(=O)(=O)O | 9.27% | 
CC(C(=O)O)c1ccc(/C=C2\CCCCC2=O)cc1 (centres undefined) | 14.1% [at 42.5 µM] | 
Cc1cccc(C)c1O |  | inactive
Oc1cc2ccccc2cc1O | -3.33% | 
C=C(C)OC(C)=O |  | inactive
BrCCCCCBr | 19.8% | 
Cc1ccccc1Br | -1.04% | 
c1ccc(CSCc2ccccc2)cc1 | 1.87% | 
CNC(=O)Oc1ccc2c(c1)[C@]1(C)CCN(C)[C@@H]1N2C |  | inactive
C[Si](C)O[Si](C)C | 0.249% | 
CCO/C([O-])=N/c1c[n+](N2CCOCC2)no1 | 2.41% [at 42.5 µM] | 
COC(=O)c1sccc1S(N)(=O)=O | 0.114% | 
CCCCC(O)/C=C(C)/C=C/C=C/C(=O)N1CCCC1=O (centres undefined) | 0.0221% [at 42.5 µM] | 
